Experimental data from PubChem BioAssay AID1626 (SRMLSC, 2009).
Several values for one entry are separate records, joined by “and”; a condition that tells them apart may be missing. Equal values may be shown once. The whole screen tested about 220,000 compounds, of which about 2,000 (0.91%) were called active. About 2% were inconclusive and are not listed. The list is a sample of the results. Results with a measured potency or affinity are listed apart. Values without a mark were called inactive. Cut-off read from the data, not from the text of the source: inconclusive = inhibition above about 80% without an active follow-up result; inactive = below that; test concentration not stated here.

Assay: M. tuberculosis H37Rv growth inhibitors, H37Rv strain (AID 1626);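 note: bacteria incubated seven days before Alamar blue readout; 0% = bacteria only wells and 100% = bacteria with antibiotic wells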
Settings: hits give high values, concentration not given here

SMILES | inhibition
O=C(COC(=O)CC1CC2CCC1C2)Nc1c(F)cccc1F (stereo not given) | -6.22%
CCCCOC(=O)c1ccc(NC(=O)c2c(OC)cccc2OC)cc1 | -7.36%
CCOC(=O)c1ccc(NC(=S)NCc2cccnc2)cc1 | -9.64%
CCN(CC)CCNC(=O)C(=O)Nc1ccc(C(=O)OC)cc1 | 0.58%
CCOC(=O)c1ccc(NC(=O)C(=O)NCCc2ccc(OC)cc2)cc1 | 2.35%
CCN(CC)CCNC(=O)c1ccc(NC(C)=O)cc1 | -2.03% and 6.46%
CCCCOC(=O)c1ccc(NC(C)=O)cc1 | 58.3%
CCCCNc1ccc(C(=O)OCCN(C)C)cc1 | 5.64%
CCCCOC(=O)c1ccc(NC(=O)C(=O)NCc2ccco2)cc1 | 5.24%
CCOc1cc(CNc2ccc(N(C)C)cc2)cc(Br)c1OCC(=O)NC(C)(C)C | 13.9%
O=C(Cn1nnc2ccccc21)OCc1ccccc1 | 3.11%
CC(C(=O)Nc1ccc(C(=O)O)cc1)N1C(=O)c2ccccc2C1=O (stereo not given) | 2.02%
CC1C(=O)NN=C1C(=O)N/N=C/c1ccco1 (stereo not given) | 4.15%
N/C(CN1CCCC1=O)=N\OC(=O)c1ccccc1Cl | -4.21%
CC(C)(C)C(=O)Nc1ccc(N=Nc2ccccc2)cc1 | 1.74%
COc1ccc(C2=NOC(C)(c3nnc(-c4ccncc4)o3)C2)cc1 (stereo not given) | 3.27%
O=C(c1csc2c1CCCC2)N1CCCCC1 | -7.91%
Cc1ccc2c(c1)NC(=O)C(CC(=O)NCCCN1CCc3ccccc3C1)O2 (stereo not given) | -7.1%
CC(=O)Oc1ccc2c(C)cc(=O)oc2c1 | 74.8%
Cc1cc(=O)oc2cc(OC(=O)c3ccccc3)ccc12 | 70%
COCCOC(=O)c1c(C)oc2ccc(OC(=O)c3c(OC)cccc3OC)cc12 | 9.56%
COCCOC(=O)c1c(C)oc2ccc(OCc3ccccc3)cc12 | 0.54%
COCCOC(=O)c1c(C)oc2ccc(OS(C)(=O)=O)cc12 | 10.4%
COCCOC(=O)c1c(C)oc2ccc(OC(=O)N(C)C)cc12 | -0.97%
COc1ccccc1N(CC(=O)NCc1ccccc1)C(=O)CCC(=O)Nc1cc(C)ccn1 | -0.58%

SMILES | inhibition
Clc1cccc(-c2nnc(-c3ccccc3)o2)c1 | 10.9%
N#CCC(=O)Nc1ccc(C(=O)NCc2ccccn2)cc1 | -2.46%
CCC(=O)c1cc(F)c(N2CCN(S(=O)(=O)c3ccc(C)cc3)CC2)cc1C | 4.53%
O=C(CN1C(=O)CCSc2ccccc21)N1CCC2(CC1)OCCO2 | -1.04%
CCc1nnc(NC(=O)CSc2nnc(COc3ccccc3)n2Cc2ccccc2)s1 | -6.06%
O=C(NCc1ccccc1)c1c[nH]c2cc3c(cc2c1=O)OCCO3 | -8.63%
CC(c1ccccc1C(O)c1ccccc1)N(C)C (stereo not given) | -3.64%
CC(c1ccccc1C(O)(c1ccccc1)c1ccccc1)N(C)C (stereo not given) | 12.7%
COc1ccc(CNC(=O)CCn2c(=O)[nH]c3ccccc3c2=O)cc1 | -0.21%
CCn1c(C2CCN(S(=O)(=O)c3ccc(OC)cc3)CC2)n[nH]c1=S | 2.92%
Cc1[nH]nc2c1C(c1ccc(Cl)cc1)C(C#N)=C(N)O2 (stereo not given) | -11.2%
Cc1ccc(C2C(C#N)=C(N)Oc3n[nH]c(C)c32)cc1 (stereo not given) | -5.8%
Cc1[nH]nc2c1C(c1ccco1)C(C#N)=C(N)O2 (stereo not given) | 5.49%
Cc1[nH]nc2c1C(c1ccc(-c3ccccc3C#N)o1)C(C#N)=C(N)O2 (stereo not given) | -1.71%
O=C1CCC(c2ccccc2)=NN1 | -7.26%
CC(C)=C1C2CCC1C1C(=O)N(c3ccc(C)c(C)c3)C(=O)C21 (stereo not given) | 2.47%
Cn1cc(Br)c(C(=O)NC(=S)Nc2ccc(S(N)(=O)=O)cc2)n1 | -5.09%
Cc1cc(C(=O)Nc2cccnc2Cl)on1 | -0.41%
Cc1occc1-c1nnc(SCC(=O)Nc2nccs2)n1CCc1ccccc1 | 1.51%
CC(=O)Nc1nc(-c2ccc([N+](=O)[O-])cc2)cs1 | -3.92%
Cc1csc(NC(=O)c2ccc(C)c([N+](=O)[O-])c2)n1 | 3.94%
CC(=O)Nc1nc(-c2cccs2)cs1 | -6.43%
COCC(=O)Nc1nc(-c2ccc([N+](=O)[O-])cc2)cs1 | 0.01%
Cc1csc(NC(=O)c2ccc(C(=O)Nc3nc(C)cs3)cc2)n1 | -5.15%
COc1ccc(CC(=O)Nc2nc(-c3cccc([N+](=O)[O-])c3)cs2)cc1 | 1.75%

SMILES | inhibition
Cc1cc(NS(=O)(=O)c2ccc(NC(=O)NC(C)(C(F)(F)F)C(F)(F)F)cc2)no1 | 3.8%
CCN1CCN(C(=O)CCNC(=O)Cn2ccc3ccccc3c2=O)CC1 | -4.7%
O=C(O)c1ccc(Cn2cnc3scc(-c4ccccc4)c3c2=O)cc1 | 1.45%
CCc1cccc2c(C(=O)CSc3nnc(-c4ccoc4C)n3C)c[nH]c12 | -9.96%
Cc1ccc2nc3c(cc2c1)CC1(C(=O)N(C)C(=O)N(C)C1=O)C1COCCN31 (stereo not given) | 15.8%
Cc1ccc(-n2c(=S)[nH]c3[nH]ncc3c2=O)cc1 | 1.01%
O=C1Nc2cc(C(=O)N3CCc4ccccc4C3)ccc2S/C1=C\c1ccccc1 | 27.6%
COc1ccc(/C=C2\Sc3ccc(C(=O)N4CCc5ccccc5C4)cc3N(C)C2=O)cc1 | 23.7%
CCCCSc1nc2ccc(Nc3nc(N4CCOCC4)nc(N4CCOCC4)n3)cc2s1 | 7.41%
COCc1cc(=O)n2[nH]c(SCc3ccccc3)nc2n1 | -0.4%
CC(C)COc1ncnc2c1sc1nc3c(cc12)COC(C)(C)C3 | -12.6%
Cc1cc(Nc2ccccc2)n2nc(C)c(-c3ccccc3)c2n1 | 3.74%
CC(=O)Nc1ccc(Nc2cc(C)nc3c(-c4ccc(Cl)cc4)c(C)nn23)cc1 | 21.5%
Cc1cc(NCCCN2CCOCC2)n2nc(C)c(-c3ccccc3)c2n1 | 1.95%
Cc1cc(NCCN2CCOCC2)n2nc(C)c(-c3ccccc3)c2n1 | 2.31%
Cc1nn2c(NCc3ccccn3)cc(C(C)(C)C)nc2c1-c1ccccc1 | 68.6%
CCCc1cc(N2CCCC2)n2nc(C)c(-c3ccccc3)c2n1 | -0.95%
Cc1nn2c(N3CCCC3)cc(C(C)C)nc2c1-c1ccccc1 | -3.85%
Cc1nn2c(NCc3ccccn3)cc(C(C)C)nc2c1-c1ccccc1 | 99.8%
NC(=S)Nc1cccc(F)c1 | -6.55%
Cc1ccc(CNC(=O)Nc2cccc(C)c2)cc1 | -0.4%
CCC(Sc1ccccn1)C(=O)Nc1nnc(C)s1 (stereo not given) | 22%
O=C(Nc1ccc2c(c1)OCO2)c1nn(-c2ccccc2)c(=O)c2ccccc12 | -10.6%
Cc1nc2ncccn2c1-c1csc(Nc2ccc(O)cc2)n1 | 1.06%
Cc1ccc(Nc2nc(-c3c(C)nc4ncccn34)cs2)cc1 | 6.26%

SMILES | inhibition
O=C(Nc1cccc(Cl)c1)OCc1cn(-c2ccccc2)nn1 | -9.19%
Cc1ccc(CN2CCN(/N=C/c3cc(Br)ccc3O)CC2)cc1 | 2.82%
COc1ccc(CCNC(=O)CN(CCc2ccccc2)S(C)(=O)=O)cc1OC | 5.24%
CCCN(CCC)C(=O)CSc1nc2c(sc(=S)n2-c2ccc(OCC)cc2)c(=O)[nH]1 | 6.22%
O=C(Nc1ccccc1C(=O)NCc1ccccc1)c1ccccc1 | -4.15%
O=C(O)CCC(=O)Nc1ccccc1C(=O)NCc1ccccc1 | -4.2%
O=C(NCc1cccc(CNC(=O)c2ccco2)c1)c1ccco1 | -1.79%
N/C(Cc1ccccc1Sc1ccccc1)=N\O | -3.65%
COc1ccc(-c2csc(-c3cccs3)n2)c(OC)c1 | 6.31%
COc1ccc(-c2noc(-c3cccs3)n2)cc1OC | 10.1%
O=C(CN1C(=O)NC2NC(=O)NC21)NN=C1CCCC1 (stereo not given) | -3.27%
Cc1ccccc1N(CC(=O)NCCSCc1ccco1)S(C)(=O)=O | -3.95%
O=C(COC(=O)c1ccc(O)cc1)Nc1ccc(N2CCCCC2)cc1 | 3.59%
CC12CCC(C(=O)Nc3ccc4c(c3)OCCO4)(OC1=O)C2(C)C (stereo not given) | -12.4%
N#Cc1c(N)c(C(=O)c2ccc(Cl)cc2)n2c1CCC2 | -2.62%
CC(C)(C)C(=O)Nc1nnc(-c2ccncc2)o1 | -0.06%
CCCCNC(=O)Nc1nnc(-c2ccccc2)o1 | 64.8%
CC(C)C(=O)Nc1nnc(-c2ccccc2)o1 | 10.9%
O=C(Nc1nnc(-c2ccccc2)o1)c1cccc(N2C(=O)CCC2=O)c1 | 7.39%
CCCCOC(=O)c1nnc(-c2ccc(Cl)cc2)o1 | -12.6%
O=C(Nc1nnc(-c2ccncc2)o1)c1ccccc1 | 68%
O=C(Nc1cccnc1)c1ccc(Br)s1 | -8.07%
CC(NC(=O)c1ccc(Br)s1)c1ccncc1 (stereo not given) | 0.09%
COCCNC(=O)CCC(=O)NNc1nc2ccccc2c2nc(C)nn12 | -0.78%
CN(C)S(=O)(=O)c1cccc(C(=O)Nc2ccccc2[N+](=O)[O-])c1 | -64.1%
